# Screening results: PubChem BioAssay, National Center for Advancing Translational Sciences (NCATS)
# Sampled rows, rich in hits. Any-hit rate of the full collection: about 8%.
# MARV entry inh – qHTS for inhibitors of binding or entry into cells for Marburg Virus. Marburg virus pseudotyped entry inhibition, cell reporter. Potency, µM (titrated, usually from 37.8 µM), without a hit: top-dose activity change, negative = inhibition, most hits filed as inhibitors. 1.8% of 300,000 active. AID 540276, 2011; calls by dose curve; tested in HEK293 cells; note: potency is the fitted concentration of half-maximal effect; % is set by controls: 0 for no effect and ±100 for the full control effect
# Lassa entry inh – qHTS for Inhibitors of binding or entry into cells for Lassa Virus; Lassa virus pseudotype entry inhibition, cell reporter; Potency, µM (series often up to 37.9 µM), inactives show top-dose activity change, negative = inhibition, usual class: inhibitors; 1.2% of 300,000 active; calls by dose curve; tested in HEK293 cells; note: potency is the fitted concentration of half-maximal effect; % is set by controls: 0 for no effect and ±100 for the full control effect; nearly all actives have a fitted effect of over 50% in size
# HCV inhibitor – qHTS Assay for Inhibitors of Hepatitis C Virus (HCV). Huh7.5.1 HCVcc-Cre infection, luciferase reporter, 44 h. Potency, µM (top dose mostly 41.8 µM), without a hit: at the top dose activity change, negative = inhibition, hits mostly inhibitors. 3.4% of 340,000 active. AID 651820, 2012; active = well fitted inhibition curve with a large enough effect; inconclusive = small, poorly fitted or top-dose-only effect, or another doubt; inactive = no such curve, though single readings can be large or run the other way; note: potency is the fitted concentration of half-maximal effect; % is set by controls: 0 for no effect and ±100 for the full control effect
#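 A cell-based infection assay in which seeded cells (1,000 per well) receive test compound after 4 h, are inoculated with HCVcc-Cre at approximately 0.5 moi, and are incubated 44 h before luminescence detection.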
# FMDV antiviral – High Throughput Screening for Foot and Mouth Disease Virus Antivirals | Potency, µM (titrated, usually from 57.9 µM), inactives show at the top dose activity change, negative = inhibition, most hits filed as inhibitors | FMDV antiviral cell-based qHTS | 1.2% of 410,000 active; calls by dose curve; tested in HEK293T cells; note: read-out not given here; potency is the fitted concentration of half-maximal effect; % is set by controls: 0 for no effect and ±100 for the full control effect; nearly all actives have a fitted effect of over 45% in size
# SARS PLP yeast – qHTS of Yeast-based Assay for SARS-CoV PLP; 0.19% of 330,000 active; S. cerevisiae expressing SARS-CoV PLpro, growth rescue; Potency, µM (doses to about 32.9 µM), for the others: top-dose activity, positive = growth rescue, usual class: activators; AID 485353, 2010; calls by dose curve; note: potency is the fitted concentration of half-maximal effect; 0% is about no effect; nearly all actives have a fitted effect of over 55% in size
# HCMV inh – qHTS Assay for inhibitors of the human cytomegalovirus (HCMV); activity change, negative = inhibition, % at 57.5 µM; 4.5% of 410,000 active; HFF cells, HCMV-luciferase reporter, 72 h; hits give low values; in the data active = activity change below about -60%; inconclusive = no clear call, values can overlap the other calls; inactive = above about -39%; note: % is set by controls: 0 for no effect and ±100 for the full control effect
#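 Two compound doses tested in HFFs infected with HCMV-luciferase, MOI 1 PFU/cell, 72 h at 37C. Lysate luminescence read with OneGlo; data normalized against buffer-only and 10uM Salinomycin inhibitor controls.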
# The depositor's hits bear a star; ? = inconclusive; · = no result given; + = active, no number; [ ] = remark or other dose.
SMILES,MARV entry inh,Lassa entry inh,HCV inhibitor,FMDV antiviral,SARS PLP yeast,HCMV inh
CCOC(=O)c1c(-c2ccco2)csc1NC(=O)CSc1nnc(N)s1,-15%,18%,11µM*,-11%,?,-11
COc1ccc(Nc2nnc(SC(C(=O)Nc3cc(C)ccc3C)c3ccccc3)s2)cc1 (stereo unspecified),?,?,?,-7%,0%,-100*
COc1ccc(CNC(=O)c2cc3cc(C)ccc3n2C)cc1,?,?,·,5%,·,-79*
CN(C)c1ccc(C=Nc2ccccc2)cc1,27%,?,2%,·,-1%,4
O=C1NC(c2ccccc2)=C(c2nc3ccccc3s2)C(c2ccc(F)cc2)N1 (stereo unspecified),23µM*,?,?,22µM*,-9%,-27
COc1ccccc1COC(=O)N/C=C/c1ccco1,-2%[46.1 µM],?,-29%,20%,-3%,39
COc1ccccc1C/C(N)=N/OC(=O)c1cccc([N+](=O)[O-])c1C,?,?,10µM*,-14%,-93%,30
CN(c1ccccc1)S(=O)(=O)c1ccc(Cl)c(C(=O)NC2=NCCS2)c1,·,·,?,-21%,2%,-101*
O=C(Cc1c[nH]c2ccccc12)N/N=C/c1ccc(F)cc1,0%,?,9%,-3%,1%,22
COc1ccc(NC(=O)C(=O)NCCc2ccccc2)cc1OC,4%[46.1 µM],18%[46.1 µM],·,-16%,·,-64*
COc1ccc(-c2oc3ccccc3c(=O)c2OC(=O)c2ccc(C)cc2)cc1,-18%,5%,10%,16%,-5%,-75*
COC(=O)[C@@]12C[C@@H](CC(=O)N3CCSCC3)C(=O)N(Cc3ccccc3)C1=CCC(C)(C)C2,·,·,·,1%,·,?
COc1cc(/C=N/NC(=O)CC2(C)OCCCO2)ccc1OCc1ccccc1,33%,8%,?,7%,-8%,?
CCOC(=O)c1cc([N+](=O)[O-])c([N+](=O)[O-])cc1NC(C)=O,?,-13%,?,?,-135%,-100*
COc1ccc(-c2cc(C3CCN(Cc4cccc(C(F)(F)F)c4)CC3)[nH]n2)cc1,10µM*,?,?,?,1%,?
O=C1[C@@H]2C=CC=CC2=NC(=S)N1CCN1CCC(=C(c2ccc(F)cc2)c2ccc(F)cc2)CC1,13%,·,·,·,·,·
Cc1cccc(NC(=O)C2CCN(S(=O)(=O)c3ccc4c(c3)NC(=O)CO4)CC2)c1,·,·,8%,16%,-2%,-35
CN(Cc1ccccc1)CC(O)COc1ccc(CNCc2cccnc2)cc1 (stereo unspecified),·,·,?,?,2%,-35
CCCCOc1ccc(CCN)cc1Cl,?,6%,?,31%,-12%,-60*
Cc1cccc(N2CCN(CCCNC(=O)c3nnc(Cc4c(F)cccc4Cl)o3)CC2C)c1 (stereo unspecified),?,-16%[46.1 µM],·,?,·,-26
Cn1c(CNc2cccc(C(F)(F)F)c2)n[nH]c1=S,1%,4%,8%,0%,1%,-1
Cc1nn2c(NCCCN(C)C)c3c(nc2c1-c1ccccc1)CCC3,-23%,-15%,?,-6%,3%,-13
CCOc1cc(C(=O)NN=C2CCCC2)cc(OCC)c1OCC,·,·,-27%,-18%,-6%,-76*
Cc1cccc(-n2ncc3c(N4CCN(c5ccccc5)CC4)ncnc32)c1,·,-47%[46.1 µM],·,?,·,+
CCCc1nn(C)c(C(=O)Nc2cccc(C)c2)c1Cl,2%,?,-3%,11%,3%,-32
SMILES,MARV entry inh,Lassa entry inh,HCV inhibitor,FMDV antiviral,SARS PLP yeast,HCMV inh
Cc1nc(Nc2cccc(O)c2)c2oc3ccccc3c2n1,·,·,13µM*,-23%,0%,78
Cc1cc(C)c(NC(=O)C2CCN(C(=O)N3CCOc4ccccc43)CC2)c(C)c1,·,-7%[46.1 µM],·,?,·,-16
CC(C)=CCn1cnc2c1c(=O)n(C)c(=O)n2C,·,·,·,-14%,·,·
CCN1CCN(C(c2ccccc2Cl)c2c(O)cc(C)n(Cc3ccco3)c2=O)CC1 (stereo unspecified),·,-1%[46.1 µM],·,-24%,·,0
O=C(O)c1ccc(NC2=C/C(=N/S(=O)(=O)c3ccccc3)c3ccccc3C2=O)cc1,4µM*,7.1µM*,6.3µM*,11µM*,-21%,-101*
S=C(NCCN(C1CCCCC1)C1CCCC1)Nc1cccc(Cl)c1,?,?,13µM*,-16%,2%,-85*
O=c1c2ccccc2n2c(-c3ccc(Cl)cc3)nnc2n1CCc1ccccc1,2%[46.1 µM],1%[46.1 µM],·,-6%,·,52
COc1cc(OC)cc(C(=O)NNC(=O)c2ccc3ccccc3n2)c1,?,?,?,2%,1%,-75*
COc1cc2ncnc(NCc3ccccc3)c2cc1OC,?,-2%,-12%,-23%,4%,-19
Cc1ccccc1OCc1nnc(SCC(=O)Nc2ccc3c(c2)oc2ccccc23)n1C,13%,-9%,?,17%,13%,-1
COc1ccc(C/C(C)=N/NC(=O)C2COc3ccccc3O2)cc1 (stereo unspecified),·,·,6%,-3%,0%,81
CC1(C(=O)Nc2ccc3[nH]ncc3c2)CCN1C(=O)CC(c1ccccc1)c1ccccc1 (stereo unspecified),·,·,·,?,·,0
CCN1C(=NCc2ccc(OC)cc2)NC(c2ccccc2)C(C(=O)OC)=C1C (stereo unspecified),-22%[14.2 µM],·,·,·,·,·
O=C(C[C@@H]1C/C=C/CC[C@H](Cc2ccc(F)cc2)C(=O)OCCNC1=O)N[C@H](CO)Cc1ccccc1,·,·,10µM*,-27%,2%,-17
COc1ccccc1CC(=O)Nc1sc2c(c1C(N)=O)CCCC2,-20%[46.1 µM],?,20µM*,-14%,6%,48
CS(=O)(=O)N1CCc2cc(S(=O)(=O)NCc3ccccc3Cl)ccc21,·,2%[46.1 µM],·,0%,·,-5
Cc1nn(C(C)C(=O)N2CCCC2)c(=O)c2nn(-c3ccccc3)c(C)c12 (stereo unspecified),·,·,18%,-14%,2%,-27
Cc1ccc2nc(N3CCC(C(=O)NCc4ccc(F)cc4)CC3)[nH]c2c1,·,-4%[46.1 µM],·,21%,·,0
FC(F)(F)c1cc(CCN2CCNC[C@@H]2CC2CCCCC2)cc(C(F)(F)F)c1,·,·,?,0%,5%,-99*
CCc1nc2ccc(C(=O)NCCc3ccc(OC)c(OC)c3)cc2nc1CC,·,-22%[46.1 µM],?,?,-6%,-21
CC(C)(C)C(=O)NC(=S)NNC(=O)c1ccc(-c2ccccc2)cc1,·,·,6.3µM*,-14%,-5%,·
